Growth data for 13 compounds are collected here from PubChem BioAssay (NCI).

The structures appear in SMILES notation. The panel holds about 83,000 compounds, 20% with a hit somewhere; the sample as a whole holds those more often.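 Compound tested at a single concentration for 48 hours in 96-well plates; a percent growth value below 10 was scored as active.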 Values without a mark were called inactive. Activity calls are given as the source filed them.

Among the test systems are HCT-15 colon; HT29 colon; SNB-75 CNS; SNB-19 CNS; U251 CNS; PC-3 prostate; SK-MEL-5 melanoma; UACC-62 melanoma; LOX IMVI melanoma; SK-MEL-28 melanoma.
Common to all, as to assay: NCI-60 one-dose screen, 48 h (100 = growth as untreated, 0 = no growth, -100 = all killed)
Conditions in all cases: 10 µM unless noted

Regarding `ClCCN(CCCl)c1nc(Cl)c(C2CC(c3ccccc3)=NN2c2cc(Cl)cc(Cl)c2)s1` (stereo not given), the growth in the assay on HCT-15 colon is 104%; in the assay with HT29 colon, 101%; with SNB-75 CNS it was 96.4%; in the assay on SNB-19 CNS, 98.7%; with U251 CNS, 99.4%; in the assay with PC-3 prostate, 93.7%. Further, the growth in the assay with SK-MEL-5 melanoma was 102%; in the assay with UACC-62 melanoma it was 92.9%; with LOX IMVI melanoma, 99.2%; in the assay on SK-MEL-28 melanoma it was 106%.

For `CCOC(=O)C(Cc1ccc(N(CCCl)CCCl)cc1)NC(=O)C(CC(C)C)NC(C)=O` (stereo not given), the growth was 35% with HCT-15 colon; 8.7% (active) in the assay on HT29 colon; 41.6% in the assay on SNB-75 CNS; 57.6% with SNB-19 CNS; 25.5% in the assay on U251 CNS; 60.9% in the assay with PC-3 prostate. Moreover, the growth is 60.8% in the assay on SK-MEL-5 melanoma, 13.1% in the assay with UACC-62 melanoma, -15.6% (active) with LOX IMVI melanoma and 6.21% (active) with SK-MEL-28 melanoma.

Turning to `CC1=C(CCCOC(=O)CN)C2=C(C)C3(CC3)[C@@](C)(O)C(=O)C2=C1`, the growth was 77.6% in the assay with HCT-15 colon; 69.9% in the assay with HT29 colon; 97% with SNB-75 CNS; 91.2% in the assay on SNB-19 CNS; 82.3% with U251 CNS; 69.4% in the assay with PC-3 prostate. Moreover, the growth was 92.2% in the assay with SK-MEL-5 melanoma, 90.8% with UACC-62 melanoma, 88.6% in the assay on LOX IMVI melanoma and 115% in the assay on SK-MEL-28 melanoma.

In the case of `O=C(CCl)c1ccc([N+](=O)[O-])o1`, the growth in the assay with HCT-15 colon was -86.6% (active); with HT29 colon it was -14.3% (active); in the assay on SNB-75 CNS it was 51.3%; with SNB-19 CNS it was 75.4%; in the assay on U251 CNS, 7.98% (active); with PC-3 prostate, -23.8% (active). Besides, the growth in the assay with SK-MEL-5 melanoma is 62.8%; with UACC-62 melanoma, 33%; with LOX IMVI melanoma, -81.8% (active); in the assay on SK-MEL-28 melanoma it was -64.6% (active).

For the compound `O=[N+]([O-])CC(c1ccccc1Cl)c1c(-c2ccccc2)[nH]c2ccccc12` (stereo not given), the growth was 22.8% in the assay with HCT-15 colon; 8.38% (active) in the assay on HT29 colon; 6.44% (active) with SNB-75 CNS; 45.4% with SNB-19 CNS; 34.8% with U251 CNS; 31.6% in the assay with PC-3 prostate. The growth in the assay with SK-MEL-5 melanoma is 28.4%; in the assay with UACC-62 melanoma, 30.7%; in the assay with LOX IMVI melanoma it was 33.4%; in the assay on SK-MEL-28 melanoma, 61.4%.

On to `COC(=O)[C@@H](C)C[C@H](Cc1ccc2ccccc2c1)NC(=O)c1csc([C@@H](C[C@H](C(C)C)N(C)C(=O)[C@@H](NC(=O)[C@H]2CCCCN2C)C(C)C)OC(C)=O)n1`, for which the growth in the assay with HCT-15 colon was 70.3%; with HT29 colon, 1.71% (active); in the assay on SNB-75 CNS, 42.8%; in the assay on SNB-19 CNS, 51.8%; in the assay on U251 CNS it was 22.1%; in the assay with PC-3 prostate, 47.3%. Besides, the growth with SK-MEL-5 melanoma was -21% (active); with UACC-62 melanoma it was 49.3%; in the assay with LOX IMVI melanoma it was 28.3%; with SK-MEL-28 melanoma, 68.6%.

Consider `CC1(C)N=C(N)N=C(N)N1c1ccc(OCCCNC(=O)Nc2ccc(S(=O)(=O)F)cc2)c(Cl)c1`, for which the growth is 41.5% in the assay on HCT-15 colon; 8% (active) in the assay with HT29 colon; 57.6% in the assay on SNB-75 CNS; 28.6% in the assay on SNB-19 CNS; 24.5% with U251 CNS; 12.7% in the assay with PC-3 prostate. For the same compound, the growth with SK-MEL-5 melanoma was 29%; in the assay on UACC-62 melanoma, 23.7%; in the assay with LOX IMVI melanoma, 16.2%; with SK-MEL-28 melanoma it was 54.2%.

Consider `C[C@@H]1C[C@@]2(C)[C@@H](CC[C@@H]3[C@@H]2CC[C@]2(C)C(=O)CC[C@@H]32)CC1=O`, for which the growth in the assay with HCT-15 colon was 103%; in the assay with HT29 colon, 91.8%; in the assay with SNB-75 CNS, 86.2%; with SNB-19 CNS, 96.7%; in the assay with U251 CNS, 101%; with PC-3 prostate, 97.3%. The growth with SK-MEL-5 melanoma is 114%; in the assay on UACC-62 melanoma, 99.4%; in the assay on LOX IMVI melanoma it was 98.5%; with SK-MEL-28 melanoma it was 76.7%.

On to `CC[C@H](C)[C@H](NC(=O)[C@H]1CCCCN1C)C(=O)N(C)[C@H](C[C@@H](OC(C)=O)c1cccc(C(=O)N[C@@H](Cc2ccccc2)C[C@H](C)C(=O)O)n1)C(C)C`, for which the growth in the assay with HCT-15 colon was 9.38% (active); in the assay with HT29 colon, -13.2% (active); in the assay on SNB-75 CNS, 8.07% (active); with SNB-19 CNS, 26.9%; in the assay with U251 CNS, 13.6%; in the assay with PC-3 prostate it was 25.4%. In addition, the growth in the assay with SK-MEL-5 melanoma was -24.5% (active); in the assay with UACC-62 melanoma, 40.4%; in the assay on LOX IMVI melanoma, 15.3%; in the assay on SK-MEL-28 melanoma, 69.3%.

As for `CCOP1(=O)CC(C)=C(Cl)C(P(=O)(OCC)OCC)C1` (stereo not given), the growth in the assay with HCT-15 colon is 101%; in the assay with HT29 colon, 96.2%; in the assay with SNB-75 CNS it was 78.7%; in the assay with SNB-19 CNS, 89.9%; in the assay with U251 CNS it was 101%; in the assay on PC-3 prostate, 92.6%. In addition, the growth with SK-MEL-5 melanoma is 101%; in the assay on UACC-62 melanoma, 92.3%; in the assay with LOX IMVI melanoma it was 92.6%; with SK-MEL-28 melanoma, 87.3%.

With `N#C[Se]Cc1cc(-c2ccccc2)n(-c2ccc(S(N)(=O)=O)cc2)n1`, the growth with HCT-15 colon is 4.73% (active); in the assay with HT29 colon, -27% (active); in the assay with SNB-75 CNS, -38.3% (active); in the assay on SNB-19 CNS it was -100% (active); with U251 CNS it was -61.2% (active); in the assay with PC-3 prostate it was -13.1% (active). For the same compound, the growth in the assay on SK-MEL-5 melanoma was -76.6% (active); in the assay on UACC-62 melanoma, -9.79% (active); in the assay with LOX IMVI melanoma, -69.4% (active); in the assay with SK-MEL-28 melanoma it was -58.8% (active).

Take `CC[C@H](C)[C@H](NC(=O)[C@H]1CCCCN1C)C(=O)N(C)[C@H](C[C@@H](OC(C)=O)c1nc(C(=O)NC23CC(C(=O)OC)(C2)C3)cs1)C(C)C`: the growth was 6.1% (active) in the assay with HCT-15 colon; -9.84% (active) in the assay on HT29 colon; 15% with SNB-75 CNS; 29% in the assay on SNB-19 CNS; 6.7% (active) in the assay on U251 CNS; 23.6% in the assay on PC-3 prostate. The growth was -65.7% (active) in the assay with SK-MEL-5 melanoma, 44.3% in the assay on UACC-62 melanoma, 4.9% (active) in the assay with LOX IMVI melanoma and 60.8% in the assay with SK-MEL-28 melanoma.

As for `C[C@]12CC[C@@H]3c4ccc(Oc5nc(N6CC6)nc(N6CC6)n5)cc4CC[C@H]3[C@@H]1CCC2=O`, the growth in the assay with HCT-15 colon was 37.4%; in the assay with HT29 colon, 19.3%; in the assay with SNB-75 CNS, 30.3%; in the assay on SNB-19 CNS, 48.8%; with U251 CNS it was 31.9%; with PC-3 prostate it was 53.8%. For the same compound, the growth was 5.82% (active) in the assay with SK-MEL-5 melanoma, 18.4% in the assay on UACC-62 melanoma, -63.1% (active) in the assay with LOX IMVI melanoma and 63.5% with SK-MEL-28 melanoma.
